Reference: the supplement of paper PMC4022240
± gives the standard deviation.

Columns and labels:
Assay in all cases: peptide microarray binding signal (635 nm), min-max normalized on array (fraction of array maximum); higher = stronger binding
Details in all cases: peptide region: H2A 1-13
[1] = target: T1, HaloTag-ATRX ADD domain (163-292)
T1 chain: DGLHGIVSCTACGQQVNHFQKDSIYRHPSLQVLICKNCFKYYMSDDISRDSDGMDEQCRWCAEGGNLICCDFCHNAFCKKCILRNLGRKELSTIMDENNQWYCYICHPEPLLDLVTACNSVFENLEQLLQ
Protocol: (§1)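 Histone 13-mer peptides were synthesized as cellulose conjugates with a C-terminal 20-atom PEG linker and printed in triplicate on nitrocellulose. The sequence given is the unmodified backbone; PTMs (Kme1/2/3, Kac, Sph/Tph, Rme/Rme2a/Rme2s, Rcit) are listed in the label and the 'peptide modifications' condition. Slides were probed at 4 °C for 1 h with biotin-labelled (HQ)5-HaloTag reader fusions (ATRX-ADD, ING2-PHD) then streptavidin-Alexa647, or with rabbit histone antibodies then anti-rabbit Alexa647. The mean 635 nm signal of the triplicate spots was scaled 0-1 between the lowest and highest values on each array.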

[2] = target: HaloTag-ING2 PHD (mouse Ing2 200-280)
Protocol: as §1

[3] = target: anti-H3K4me3 antibody ab8580
Protocol: as §1

[4] = target: anti-H3K9me3 antibody ab8898
Protocol: as §1

[5] = peptide modifications: H2AR3me2s H2AK5ac, binder concentration: 1:2,000 dilution
[6] = peptide modifications: H2AR3me2s H2AK5ac, binder concentration: 1:10,000 dilution
[7] = peptide modifications: H2AR3me2s, binder concentration: 1:2,000 dilution
[8] = peptide modifications: H2AR3me2s, binder concentration: 1:10,000 dilution
[9] = peptide modifications: H2AS1ph H2AK5ac H2AK9ac, binder concentration: 1:2,000 dilution
[10] = peptide modifications: H2AS1ph H2AK5ac H2AK9ac, binder concentration: 1:10,000 dilution
[11] = peptide modifications: H2AS1ph H2AK5ac, binder concentration: 1:2,000 dilution
[12] = peptide modifications: H2AS1ph H2AK5ac, binder concentration: 1:10,000 dilution
[13] = peptide modifications: H2AS1ph H2AK9ac, binder concentration: 1:2,000 dilution
[14] = peptide modifications: H2AS1ph H2AR3cit, binder concentration: 1:2,000 dilution
[15] = peptide modifications: H2AS1ph H2AR3cit, binder concentration: 1:10,000 dilution
[16] = peptide modifications: H2AS1ph H2AR3me1, binder concentration: 1:2,000 dilution
[17] = peptide modifications: H2AS1ph H2AR3me1, binder concentration: 1:10,000 dilution
[18] = peptide modifications: H2AS1ph H2AR3me2a, binder concentration: 1:2,000 dilution
[19] = peptide modifications: H2AS1ph H2AR3me2a, binder concentration: 1:10,000 dilution
[20] = peptide modifications: H2AS1ph H2AR3me2s, binder concentration: 1:2,000 dilution
[21] = peptide modifications: H2AS1ph H2AR3me2s, binder concentration: 1:10,000 dilution
[22] = peptide modifications: H2AS1ph, binder concentration: 1:2,000 dilution
[23] = peptide modifications: H2AS1ph, binder concentration: 1:10,000 dilution

SGRGKQGGKARAK [H2A 1-13 S G Rme2s G Kac Q G G K A R A K]
peptide microarray binding signal ([1]; peptide modifications: H2AR3me2s H2AK5ac, binder concentration: 50 nM): 0.00458 ± 0.00026
peptide microarray binding signal ([1]; peptide modifications: H2AR3me2s H2AK5ac, binder concentration: 500 nM): 0.00562 ± 0.00037
peptide microarray binding signal ([2]; peptide modifications: H2AR3me2s H2AK5ac, binder concentration: 10 nM): 0.00603 ± 0.00016
peptide microarray binding signal ([2]; peptide modifications: H2AR3me2s H2AK5ac, binder concentration: 100 nM): 0.00461 ± 7.6e-05
peptide microarray binding signal [3, 5]: 0.000736
peptide microarray binding signal [3, 6]: 0.0012 ± 1.2e-05
peptide microarray binding signal [4, 5]: 0.000589 ± 9.4e-06
peptide microarray binding signal [4, 6]: 0.00179 ± 6.1e-05

SGRGKQGGKARAK [H2A 1-13 S G Rme2s G K Q G G K A R A K]
peptide microarray binding signal ([1]; peptide modifications: H2AR3me2s, binder concentration: 50 nM): 0.00696 ± 0.0016
peptide microarray binding signal ([1]; peptide modifications: H2AR3me2s, binder concentration: 500 nM): 0.0101 ± 0.00014
peptide microarray binding signal ([2]; peptide modifications: H2AR3me2s, binder concentration: 10 nM): 0.00519 ± 0.00018
peptide microarray binding signal ([2]; peptide modifications: H2AR3me2s, binder concentration: 100 nM): 0.00893 ± 0.00025
peptide microarray binding signal [3, 7]: 0.00108 ± 4.1e-05
peptide microarray binding signal [3, 8]: 0.00183 ± 9.6e-05
peptide microarray binding signal [4, 7]: 0.000755 ± 7.7e-05
peptide microarray binding signal [4, 8]: 0.000923 ± 2.5e-05

SGRGKQGGKARAK [H2A 1-13 Sph G R G Kac Q G G Kac A R A K]
peptide microarray binding signal ([1]; peptide modifications: H2AS1ph H2AK5ac H2AK9ac, binder concentration: 50 nM): 0.00408 ± 0.00018
peptide microarray binding signal ([1]; peptide modifications: H2AS1ph H2AK5ac H2AK9ac, binder concentration: 500 nM): 0.00738 ± 0.00011
peptide microarray binding signal ([2]; peptide modifications: H2AS1ph H2AK5ac H2AK9ac, binder concentration: 10 nM): 0.00257 ± 5e-05
peptide microarray binding signal ([2]; peptide modifications: H2AS1ph H2AK5ac H2AK9ac, binder concentration: 100 nM): 0.00687 ± 0.00064
peptide microarray binding signal [3, 9]: 0.000321 ± 6.7e-06
peptide microarray binding signal [3, 10]: 0.000399
peptide microarray binding signal [4, 9]: 0.000272 ± 4.9e-06
peptide microarray binding signal [4, 10]: 0.000577 ± 6.2e-06

SGRGKQGGKARAK [H2A 1-13 Sph G R G Kac Q G G K A R A K]
peptide microarray binding signal ([1]; peptide modifications: H2AS1ph H2AK5ac, binder concentration: 50 nM): 0.00298 ± 3.8e-05
peptide microarray binding signal ([1]; peptide modifications: H2AS1ph H2AK5ac, binder concentration: 500 nM): 0.00752 ± 0.00011
peptide microarray binding signal ([2]; peptide modifications: H2AS1ph H2AK5ac, binder concentration: 10 nM): 0.00292 ± 9.7e-05
peptide microarray binding signal ([2]; peptide modifications: H2AS1ph H2AK5ac, binder concentration: 100 nM): 0.00276 ± 0.00011
peptide microarray binding signal [3, 11]: 0.000264 ± 5.6e-06
peptide microarray binding signal [3, 12]: 0.000685 ± 7.2e-06
peptide microarray binding signal [4, 11]: 0.000257 ± 2.7e-06
peptide microarray binding signal [4, 12]: 0.000577 ± 6.2e-06

SGRGKQGGKARAK [H2A 1-13 Sph G R G K Q G G Kac A R A K]
peptide microarray binding signal ([1]; peptide modifications: H2AS1ph H2AK9ac, binder concentration: 500 nM): 0.005476 ± 3.5e-05
peptide microarray binding signal ([2]; peptide modifications: H2AS1ph H2AK9ac, binder concentration: 100 nM): 0.00354 ± 0.00045
peptide microarray binding signal [3, 13]: 0.000208 ± 2.2e-06
peptide microarray binding signal [4, 13]: 0.000121 ± 1.3e-06

SGRGKQGGKARAK [H2A 1-13 Sph G Rcit G K Q G G K A R A K]
peptide microarray binding signal ([1]; peptide modifications: H2AS1ph H2AR3cit, binder concentration: 50 nM): 0.00392 ± 8.1e-05
peptide microarray binding signal ([1]; peptide modifications: H2AS1ph H2AR3cit, binder concentration: 500 nM): 0.00486 ± 5.6e-05
peptide microarray binding signal ([2]; peptide modifications: H2AS1ph H2AR3cit, binder concentration: 10 nM): 0.00167 ± 3e-05
peptide microarray binding signal ([2]; peptide modifications: H2AS1ph H2AR3cit, binder concentration: 100 nM): 0.00283 ± 0.0002
peptide microarray binding signal [3, 14]: 0.000472 ± 2.6e-05
peptide microarray binding signal [3, 15]: 0.000514 ± 1.1e-05
peptide microarray binding signal [4, 14]: 0.000272 ± 4.9e-06
peptide microarray binding signal [4, 15]: 0.000692 ± 7.3e-06

SGRGKQGGKARAK [H2A 1-13 Sph G Rme G K Q G G K A R A K]
peptide microarray binding signal ([1]; peptide modifications: H2AS1ph H2AR3me1, binder concentration: 50 nM): 0.0036 ± 0.00033
peptide microarray binding signal ([1]; peptide modifications: H2AS1ph H2AR3me1, binder concentration: 500 nM): 0.00495 ± 6.5e-05
peptide microarray binding signal ([2]; peptide modifications: H2AS1ph H2AR3me1, binder concentration: 10 nM): 0.00346 ± 0.00011
peptide microarray binding signal ([2]; peptide modifications: H2AS1ph H2AR3me1, binder concentration: 100 nM): 0.00446 ± 0.00061
peptide microarray binding signal [3, 16]: 0.000566 ± 1.9e-05
peptide microarray binding signal [3, 17]: 0.000799 ± 8.3e-06
peptide microarray binding signal [4, 16]: 0.000287 ± 2.9e-06
peptide microarray binding signal [4, 17]: 0.000807 ± 1.5e-05

SGRGKQGGKARAK [H2A 1-13 Sph G Rme2a G K Q G G K A R A K]
peptide microarray binding signal ([1]; peptide modifications: H2AS1ph H2AR3me2a, binder concentration: 50 nM): 0.00235 ± 9e-05
peptide microarray binding signal ([1]; peptide modifications: H2AS1ph H2AR3me2a, binder concentration: 500 nM): 0.00381 ± 0.00015
peptide microarray binding signal ([2]; peptide modifications: H2AS1ph H2AR3me2a, binder concentration: 10 nM): 0.003223 ± 1.8e-05
peptide microarray binding signal ([2]; peptide modifications: H2AS1ph H2AR3me2a, binder concentration: 100 nM): 0.00206 ± 4.1e-05
peptide microarray binding signal [3, 18]: 0.000472 ± 1.2e-05
peptide microarray binding signal [3, 19]: 0.000685 ± 7.2e-06
peptide microarray binding signal [4, 18]: 0.000332 ± 3.4e-06
peptide microarray binding signal [4, 19]: 0.000577 ± 6.2e-06

SGRGKQGGKARAK [H2A 1-13 Sph G Rme2s G K Q G G K A R A K]
peptide microarray binding signal ([1]; peptide modifications: H2AS1ph H2AR3me2s, binder concentration: 50 nM): 0.00357 ± 5.8e-05
peptide microarray binding signal ([1]; peptide modifications: H2AS1ph H2AR3me2s, binder concentration: 500 nM): 0.00752 ± 0.00025
peptide microarray binding signal ([2]; peptide modifications: H2AS1ph H2AR3me2s, binder concentration: 10 nM): 0.00257 ± 5e-05
peptide microarray binding signal ([2]; peptide modifications: H2AS1ph H2AR3me2s, binder concentration: 100 nM): 0.00482 ± 0.0003
peptide microarray binding signal [3, 20]: 0.000378 ± 3.9e-06
peptide microarray binding signal [3, 21]: 0.000571
peptide microarray binding signal [4, 20]: 0.000317 ± 9.6e-06
peptide microarray binding signal [4, 21]: 0.000577 ± 6.2e-06

SGRGKQGGKARAK [H2A 1-13 Sph G R G K Q G G K A R A K]
peptide microarray binding signal ([1]; peptide modifications: H2AS1ph, binder concentration: 50 nM): 0.00235 ± 3.8e-05
peptide microarray binding signal ([1]; peptide modifications: H2AS1ph, binder concentration: 500 nM): 0.00462 ± 0.00011
peptide microarray binding signal ([2]; peptide modifications: H2AS1ph, binder concentration: 10 nM): 0.002148 ± 1.2e-05
peptide microarray binding signal ([2]; peptide modifications: H2AS1ph, binder concentration: 100 nM): 0.00312 ± 0.00029
peptide microarray binding signal [3, 22]: 0.000208 ± 2.2e-06
peptide microarray binding signal [3, 23]: 0.000342 ± 3.8e-06
peptide microarray binding signal [4, 22]: 0.000166 ± 3.6e-06
peptide microarray binding signal [4, 23]: 0.000231 ± 2.6e-06
